# Experiments:
# Test in all cases: DAPPL (digital affinity profiling via proximity ligation, sequencing); 10 mM Tris-HCl pH 7.5, 50 mM NaCl, 1 mM DTT, 4% glycerol, room temperature, 30 min; GST-TFs on glutathione beads, 16-mer random dsDNA library, 0.1% formaldehyde crosslink after washing; high values mean tight binding
# FEV = target: T1, FEV (Homo sapiens, UniProt Q99581 1-238); details: protein: recombinant; tags: N-terminal GST; dsDNA, one strand shown
# T1 sequence: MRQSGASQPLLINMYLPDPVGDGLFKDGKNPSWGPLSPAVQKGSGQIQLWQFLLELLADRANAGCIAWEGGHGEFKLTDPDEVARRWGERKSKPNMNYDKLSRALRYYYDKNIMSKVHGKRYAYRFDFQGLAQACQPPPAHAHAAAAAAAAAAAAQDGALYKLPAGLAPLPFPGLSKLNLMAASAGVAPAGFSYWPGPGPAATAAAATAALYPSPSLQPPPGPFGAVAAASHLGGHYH
# In short: (§1)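 Binding signal is each hexamer's read frequency for a factor divided by its frequency in the tag-only sample. The factors were GST-fused human transcription factors from yeast, captured on glutathione beads, DNA-barcoded and pooled with that sample. Pools were incubated with 200 nmole of a random double-stranded 16-mer DNA library in Tris/NaCl/DTT/glycerol buffer at room temperature for 30 min, then washed, crosslinked with 0.1% formaldehyde, proximity-ligated with BsaI/T4 ligase (1 h, 37 °C), PCR-amplified and sequenced on an Illumina NextSeq500.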
# ETV5 = ETV5 (Homo sapiens, UniProt P41161 1-510); details: protein: recombinant; tags: N-terminal GST; dsDNA, one strand shown
# ETV5, sequence (P41161 whole entry): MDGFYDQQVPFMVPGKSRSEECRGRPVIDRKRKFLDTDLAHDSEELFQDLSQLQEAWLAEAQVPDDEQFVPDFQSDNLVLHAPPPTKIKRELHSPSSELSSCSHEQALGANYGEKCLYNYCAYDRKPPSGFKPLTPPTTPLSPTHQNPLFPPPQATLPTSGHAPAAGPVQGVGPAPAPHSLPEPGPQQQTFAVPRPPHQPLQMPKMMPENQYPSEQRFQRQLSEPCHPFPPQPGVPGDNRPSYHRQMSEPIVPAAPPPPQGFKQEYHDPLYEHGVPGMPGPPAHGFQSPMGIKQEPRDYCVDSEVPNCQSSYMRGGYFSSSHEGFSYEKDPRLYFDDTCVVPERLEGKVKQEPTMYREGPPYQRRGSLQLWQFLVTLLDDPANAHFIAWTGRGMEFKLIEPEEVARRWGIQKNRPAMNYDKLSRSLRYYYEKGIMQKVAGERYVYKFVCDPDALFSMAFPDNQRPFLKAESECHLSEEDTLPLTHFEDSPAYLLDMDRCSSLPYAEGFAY
# In short: as §1
# HSF1 = HSF1 (Homo sapiens, UniProt Q00613 1-529); details: protein: recombinant; tags: N-terminal GST; chain copies: 3; dsDNA, one strand shown
# HSF1, sequence (Q00613 whole entry): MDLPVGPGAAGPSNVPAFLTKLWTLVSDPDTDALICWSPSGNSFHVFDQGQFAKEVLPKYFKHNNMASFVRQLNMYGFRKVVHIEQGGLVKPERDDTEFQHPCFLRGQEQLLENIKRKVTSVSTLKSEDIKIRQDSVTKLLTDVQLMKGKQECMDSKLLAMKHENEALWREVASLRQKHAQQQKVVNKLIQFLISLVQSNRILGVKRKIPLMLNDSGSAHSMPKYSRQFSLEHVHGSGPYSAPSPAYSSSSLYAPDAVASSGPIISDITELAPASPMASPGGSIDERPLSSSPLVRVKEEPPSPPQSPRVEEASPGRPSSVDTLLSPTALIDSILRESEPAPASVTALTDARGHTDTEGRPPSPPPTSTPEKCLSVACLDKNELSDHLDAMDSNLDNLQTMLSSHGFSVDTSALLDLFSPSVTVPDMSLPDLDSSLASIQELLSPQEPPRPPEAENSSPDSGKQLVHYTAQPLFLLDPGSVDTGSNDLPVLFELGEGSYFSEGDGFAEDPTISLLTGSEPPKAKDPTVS
# In short: as §1
# SPIC = target: T2, SPIC (Homo sapiens, UniProt Q8N5J4 1-248); details: protein: recombinant; tags: N-terminal GST; dsDNA, one strand shown
# T2 sequence: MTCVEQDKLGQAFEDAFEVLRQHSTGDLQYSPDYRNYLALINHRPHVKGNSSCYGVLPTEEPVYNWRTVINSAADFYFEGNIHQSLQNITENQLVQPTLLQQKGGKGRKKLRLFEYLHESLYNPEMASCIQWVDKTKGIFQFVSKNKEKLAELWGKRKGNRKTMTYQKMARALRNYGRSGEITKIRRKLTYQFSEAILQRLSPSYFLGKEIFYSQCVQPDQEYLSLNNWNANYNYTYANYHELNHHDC
# In short: as §1
# ELF4 = ELF4 (Homo sapiens, UniProt Q99607 1-663); details: protein: recombinant; tags: N-terminal GST; dsDNA, one strand shown
# ELF4, sequence (Q99607 whole entry): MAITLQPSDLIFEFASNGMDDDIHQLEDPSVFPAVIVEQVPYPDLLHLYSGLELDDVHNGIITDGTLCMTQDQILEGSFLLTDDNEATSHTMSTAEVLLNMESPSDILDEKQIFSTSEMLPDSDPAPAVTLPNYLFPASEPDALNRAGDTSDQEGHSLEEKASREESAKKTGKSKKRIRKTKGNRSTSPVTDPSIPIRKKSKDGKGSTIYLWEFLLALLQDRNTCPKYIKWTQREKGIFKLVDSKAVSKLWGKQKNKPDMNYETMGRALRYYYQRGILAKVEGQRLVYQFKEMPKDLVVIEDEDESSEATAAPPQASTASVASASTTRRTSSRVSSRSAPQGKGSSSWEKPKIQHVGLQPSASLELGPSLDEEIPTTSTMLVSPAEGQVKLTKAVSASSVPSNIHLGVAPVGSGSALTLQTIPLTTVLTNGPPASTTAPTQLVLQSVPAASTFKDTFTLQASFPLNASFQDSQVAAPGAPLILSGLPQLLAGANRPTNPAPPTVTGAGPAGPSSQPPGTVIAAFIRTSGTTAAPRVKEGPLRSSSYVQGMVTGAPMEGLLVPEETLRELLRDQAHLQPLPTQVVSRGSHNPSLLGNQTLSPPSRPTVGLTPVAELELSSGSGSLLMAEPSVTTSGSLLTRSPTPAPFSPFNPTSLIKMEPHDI
# In short: as §1
# ELK4 = target: T3, ELK4 (Homo sapiens, UniProt P28324-2 1-405); details: protein: recombinant; tags: N-terminal GST; dsDNA, one strand shown
# T3 sequence: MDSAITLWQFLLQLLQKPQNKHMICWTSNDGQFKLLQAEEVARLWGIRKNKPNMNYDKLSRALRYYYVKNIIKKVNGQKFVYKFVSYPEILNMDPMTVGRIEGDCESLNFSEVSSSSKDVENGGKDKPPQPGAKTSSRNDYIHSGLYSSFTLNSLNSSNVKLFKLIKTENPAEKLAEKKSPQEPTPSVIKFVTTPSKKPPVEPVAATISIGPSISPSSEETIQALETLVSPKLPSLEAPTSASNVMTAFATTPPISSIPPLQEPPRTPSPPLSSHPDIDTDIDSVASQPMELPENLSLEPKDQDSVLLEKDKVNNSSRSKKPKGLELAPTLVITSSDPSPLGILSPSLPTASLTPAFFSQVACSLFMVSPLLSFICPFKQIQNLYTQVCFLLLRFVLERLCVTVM
# In short: as §1
# ETV2 = target: T4, ETV2 (Homo sapiens, UniProt O00321 1-342); details: protein: recombinant; tags: N-terminal GST; dsDNA, one strand shown
# T4 sequence: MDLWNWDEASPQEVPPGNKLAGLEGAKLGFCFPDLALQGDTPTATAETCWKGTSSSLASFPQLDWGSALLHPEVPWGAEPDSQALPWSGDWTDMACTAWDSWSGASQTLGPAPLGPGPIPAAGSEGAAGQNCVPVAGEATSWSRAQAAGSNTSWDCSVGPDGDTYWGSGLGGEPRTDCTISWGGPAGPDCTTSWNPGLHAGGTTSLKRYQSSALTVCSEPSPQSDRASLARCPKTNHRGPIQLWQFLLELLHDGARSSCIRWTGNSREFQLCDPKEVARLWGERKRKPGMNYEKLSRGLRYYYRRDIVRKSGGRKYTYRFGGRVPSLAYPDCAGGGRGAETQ
# In short: as §1
# ELF3 = target: T5, ELF3 (Homo sapiens, UniProt P78545 1-371); details: protein: recombinant; tags: N-terminal GST; dsDNA, one strand shown
# T5 sequence: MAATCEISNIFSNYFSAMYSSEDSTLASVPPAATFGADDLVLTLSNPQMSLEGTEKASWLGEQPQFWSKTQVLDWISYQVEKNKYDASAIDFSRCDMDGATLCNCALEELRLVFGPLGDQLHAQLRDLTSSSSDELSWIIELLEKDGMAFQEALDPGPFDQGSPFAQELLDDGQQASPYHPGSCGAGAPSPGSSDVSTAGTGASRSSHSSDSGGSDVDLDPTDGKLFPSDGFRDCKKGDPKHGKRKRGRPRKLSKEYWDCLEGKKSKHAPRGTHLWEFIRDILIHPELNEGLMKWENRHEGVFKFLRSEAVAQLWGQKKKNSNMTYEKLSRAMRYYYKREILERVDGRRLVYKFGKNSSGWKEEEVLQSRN
# In short: as §1
# CRX = CRX (Homo sapiens, UniProt O43186 1-299); details: protein: recombinant; tags: N-terminal GST; dsDNA, one strand shown
# CRX, sequence (O43186 whole entry): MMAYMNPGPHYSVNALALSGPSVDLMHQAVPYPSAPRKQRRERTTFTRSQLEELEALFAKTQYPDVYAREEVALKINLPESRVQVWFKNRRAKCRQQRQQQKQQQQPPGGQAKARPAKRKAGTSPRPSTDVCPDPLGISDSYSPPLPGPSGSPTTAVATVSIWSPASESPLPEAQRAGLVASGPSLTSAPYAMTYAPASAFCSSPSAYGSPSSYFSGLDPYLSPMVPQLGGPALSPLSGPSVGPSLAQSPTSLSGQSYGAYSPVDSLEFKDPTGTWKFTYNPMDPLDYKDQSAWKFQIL
# In short: as §1
# ETV1 = ETV1 (Homo sapiens, UniProt P50549 1-477); details: protein: recombinant; tags: N-terminal GST; dsDNA, one strand shown
# ETV1, sequence (P50549 whole entry): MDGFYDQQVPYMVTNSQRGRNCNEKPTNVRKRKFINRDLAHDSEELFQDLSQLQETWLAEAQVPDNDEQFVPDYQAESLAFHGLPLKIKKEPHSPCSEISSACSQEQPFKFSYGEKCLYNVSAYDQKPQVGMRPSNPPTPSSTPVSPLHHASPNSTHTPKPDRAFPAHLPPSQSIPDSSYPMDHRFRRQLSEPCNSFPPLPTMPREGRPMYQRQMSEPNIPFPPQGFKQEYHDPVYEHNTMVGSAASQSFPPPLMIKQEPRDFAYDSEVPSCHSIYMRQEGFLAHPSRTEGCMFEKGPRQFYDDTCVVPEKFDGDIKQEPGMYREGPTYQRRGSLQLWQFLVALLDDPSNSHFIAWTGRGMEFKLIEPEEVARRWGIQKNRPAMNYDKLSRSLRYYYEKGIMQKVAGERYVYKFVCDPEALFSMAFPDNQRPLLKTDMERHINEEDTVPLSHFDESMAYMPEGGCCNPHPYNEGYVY
# In short: as §1
# ERF = target: T6, ERF (Homo sapiens, UniProt P50548 1-548); details: protein: recombinant; tags: N-terminal GST; dsDNA, one strand shown
# T6 sequence: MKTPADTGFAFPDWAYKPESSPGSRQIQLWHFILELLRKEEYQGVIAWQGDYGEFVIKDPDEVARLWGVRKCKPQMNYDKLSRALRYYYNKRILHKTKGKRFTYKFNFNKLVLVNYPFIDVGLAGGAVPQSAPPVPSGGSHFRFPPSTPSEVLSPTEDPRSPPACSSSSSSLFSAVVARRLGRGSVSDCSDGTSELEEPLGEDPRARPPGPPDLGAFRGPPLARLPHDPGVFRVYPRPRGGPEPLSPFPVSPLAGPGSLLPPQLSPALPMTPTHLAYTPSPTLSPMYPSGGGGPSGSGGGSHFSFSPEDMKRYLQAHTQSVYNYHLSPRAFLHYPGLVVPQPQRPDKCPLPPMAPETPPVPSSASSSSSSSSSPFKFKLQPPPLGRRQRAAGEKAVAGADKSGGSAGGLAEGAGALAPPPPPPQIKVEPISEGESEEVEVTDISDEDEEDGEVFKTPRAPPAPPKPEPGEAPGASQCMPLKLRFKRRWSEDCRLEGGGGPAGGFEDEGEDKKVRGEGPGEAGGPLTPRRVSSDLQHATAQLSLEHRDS
# In short: as §1
# ETV3L = target: T7, ETV3L (Homo sapiens, UniProt Q6ZN32 1-361); details: protein: recombinant; tags: N-terminal GST; dsDNA, one strand shown
# T7 sequence: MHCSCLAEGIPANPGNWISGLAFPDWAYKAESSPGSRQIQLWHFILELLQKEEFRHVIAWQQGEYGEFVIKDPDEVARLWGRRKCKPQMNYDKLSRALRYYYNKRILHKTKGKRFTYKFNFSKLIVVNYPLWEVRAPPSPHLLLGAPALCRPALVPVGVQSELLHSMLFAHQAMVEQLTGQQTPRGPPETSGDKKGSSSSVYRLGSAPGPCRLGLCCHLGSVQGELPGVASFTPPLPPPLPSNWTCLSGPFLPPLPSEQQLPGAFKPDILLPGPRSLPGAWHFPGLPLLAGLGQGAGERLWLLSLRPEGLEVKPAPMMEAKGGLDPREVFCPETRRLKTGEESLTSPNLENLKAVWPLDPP
# In short: as §1
# ETS2 = target: T8, ETS2 (Homo sapiens, UniProt P15036 1-469); details: protein: recombinant; tags: N-terminal GST; dsDNA, one strand shown
# T8 sequence: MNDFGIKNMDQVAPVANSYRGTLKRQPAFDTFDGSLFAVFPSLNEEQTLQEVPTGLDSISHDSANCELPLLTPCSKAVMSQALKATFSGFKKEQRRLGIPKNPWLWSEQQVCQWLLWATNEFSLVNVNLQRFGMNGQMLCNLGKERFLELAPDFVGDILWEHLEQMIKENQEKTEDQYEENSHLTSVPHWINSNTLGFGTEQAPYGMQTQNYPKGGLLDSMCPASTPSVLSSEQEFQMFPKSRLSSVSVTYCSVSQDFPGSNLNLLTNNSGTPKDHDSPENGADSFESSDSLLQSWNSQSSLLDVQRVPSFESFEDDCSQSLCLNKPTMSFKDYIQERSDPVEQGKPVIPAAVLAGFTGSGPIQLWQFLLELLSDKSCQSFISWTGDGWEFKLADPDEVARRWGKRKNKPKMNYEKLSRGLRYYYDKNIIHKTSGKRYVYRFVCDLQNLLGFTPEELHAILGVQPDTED
# In short: as §1
# SPDEF = target: T9, SPDEF (Homo sapiens, UniProt O95238 1-335); details: protein: recombinant; tags: N-terminal GST; dsDNA, one strand shown
# T9 sequence: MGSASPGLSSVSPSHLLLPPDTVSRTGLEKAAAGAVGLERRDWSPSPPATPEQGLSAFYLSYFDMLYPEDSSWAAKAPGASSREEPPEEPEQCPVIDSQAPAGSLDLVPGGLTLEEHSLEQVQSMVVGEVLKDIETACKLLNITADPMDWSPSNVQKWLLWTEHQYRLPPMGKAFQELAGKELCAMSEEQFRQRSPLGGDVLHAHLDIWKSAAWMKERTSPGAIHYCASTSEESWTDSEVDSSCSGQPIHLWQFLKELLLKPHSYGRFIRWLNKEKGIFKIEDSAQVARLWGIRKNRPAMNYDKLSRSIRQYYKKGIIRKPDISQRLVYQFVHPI
# In short: as §1
# ETV7 = target: T10, ETV7 (Homo sapiens, UniProt Q9Y603 1-341); details: protein: recombinant; tags: N-terminal GST; dsDNA, one strand shown
# T10 sequence: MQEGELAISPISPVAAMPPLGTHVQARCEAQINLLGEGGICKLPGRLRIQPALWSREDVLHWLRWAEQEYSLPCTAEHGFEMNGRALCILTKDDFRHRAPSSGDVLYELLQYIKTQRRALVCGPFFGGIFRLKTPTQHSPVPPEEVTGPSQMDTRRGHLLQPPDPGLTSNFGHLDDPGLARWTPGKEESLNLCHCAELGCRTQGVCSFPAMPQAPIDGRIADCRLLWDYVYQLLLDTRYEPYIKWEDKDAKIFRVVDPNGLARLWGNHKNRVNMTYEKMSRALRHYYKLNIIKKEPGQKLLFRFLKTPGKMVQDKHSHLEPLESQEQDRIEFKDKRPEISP
# In short: as §1
# ELF5 = target: T11, ELF5 (Homo sapiens, UniProt Q9UKW6-2 1-255); details: protein: recombinant; tags: N-terminal GST; dsDNA, one strand shown
# T11 sequence: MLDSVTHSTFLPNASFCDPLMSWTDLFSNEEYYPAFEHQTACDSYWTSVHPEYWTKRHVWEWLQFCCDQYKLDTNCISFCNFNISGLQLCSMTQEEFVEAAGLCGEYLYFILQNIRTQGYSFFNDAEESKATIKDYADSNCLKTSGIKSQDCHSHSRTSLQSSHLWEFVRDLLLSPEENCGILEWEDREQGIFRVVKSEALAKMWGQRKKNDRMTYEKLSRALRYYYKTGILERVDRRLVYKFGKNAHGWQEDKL
# In short: as §1
# ETV3 = target: T12, ETV3 (Homo sapiens, UniProt P41162-2 1-143); details: protein: recombinant; tags: N-terminal GST; dsDNA, one strand shown
# T12 sequence: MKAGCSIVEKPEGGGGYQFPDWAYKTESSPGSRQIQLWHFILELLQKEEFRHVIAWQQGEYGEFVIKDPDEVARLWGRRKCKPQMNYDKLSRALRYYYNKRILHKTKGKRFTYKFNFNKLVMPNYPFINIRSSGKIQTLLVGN
# In short: as §1
# ETV6 = ETV6 (Homo sapiens, UniProt P41212 1-452); details: protein: recombinant; tags: N-terminal GST; dsDNA, one strand shown
# ETV6, sequence (P41212 whole entry): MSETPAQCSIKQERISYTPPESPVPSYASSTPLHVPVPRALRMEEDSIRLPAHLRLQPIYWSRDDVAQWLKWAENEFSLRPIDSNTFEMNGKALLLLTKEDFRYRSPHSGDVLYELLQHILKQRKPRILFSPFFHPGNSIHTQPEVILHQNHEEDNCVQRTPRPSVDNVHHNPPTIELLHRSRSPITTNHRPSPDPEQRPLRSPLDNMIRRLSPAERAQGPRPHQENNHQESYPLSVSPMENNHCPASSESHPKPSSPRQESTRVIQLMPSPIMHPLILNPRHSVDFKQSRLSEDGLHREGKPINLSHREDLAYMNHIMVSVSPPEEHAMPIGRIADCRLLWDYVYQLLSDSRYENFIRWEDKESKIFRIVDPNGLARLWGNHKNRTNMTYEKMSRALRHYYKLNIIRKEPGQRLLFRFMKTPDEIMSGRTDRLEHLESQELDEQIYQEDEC
# In short: as §1
sequence,measurement,setting,value
ATATCA,binding signal,FEV,"1.1 fold enrichment (6-mer frequency, TF over GST control)"
same,binding signal,ETV5,"1.19 fold enrichment (6-mer frequency, TF over GST control)"
same,binding signal,HSF1,"1.04 fold enrichment (6-mer frequency, TF over GST control)"
same,binding signal,SPIC,"1.21 fold enrichment (6-mer frequency, TF over GST control)"
same,binding signal,ELF4,"1.19 fold enrichment (6-mer frequency, TF over GST control)"
same,binding signal,ELK4,"1.16 fold enrichment (6-mer frequency, TF over GST control)"
same,binding signal,ETV2,"1.29 fold enrichment (6-mer frequency, TF over GST control)"
same,binding signal,ELF3,"1.08 fold enrichment (6-mer frequency, TF over GST control)"
same,binding signal,CRX,"1.13 fold enrichment (6-mer frequency, TF over GST control)"
same,binding signal,ETV1,"1.14 fold enrichment (6-mer frequency, TF over GST control)"
same,binding signal,ERF,"1.19 fold enrichment (6-mer frequency, TF over GST control)"
same,binding signal,ETV3L,"1.1 fold enrichment (6-mer frequency, TF over GST control)"
same,binding signal,ETS2,"1.2 fold enrichment (6-mer frequency, TF over GST control)"
same,binding signal,SPDEF,"1.2 fold enrichment (6-mer frequency, TF over GST control)"
same,binding signal,ETV7,"1.13 fold enrichment (6-mer frequency, TF over GST control)"
same,binding signal,ELF5,"1.11 fold enrichment (6-mer frequency, TF over GST control)"
same,binding signal,ETV3,"1.23 fold enrichment (6-mer frequency, TF over GST control)"
same,binding signal,ETV6,"1.18 fold enrichment (6-mer frequency, TF over GST control)"

# Source: article PMC7862700, “An all-to-all approach to the identification of sequence-specific readers for epigenetic DNA modifications on cytosine”
